From PubChem BioAssay (NCATS)
Unmarked numbers belong to inactive results. Records with an inconclusive call do not appear. A call without a number means that no potency is given here. Activity calls are given as the source filed them. Unless noted, calls follow the shape of the dose curve; as a rule, active = well fitted curve in the direction sought with a large enough effect; inconclusive = small, poorly fitted or top-dose-only effect, or another doubt; inactive = no such curve, though single readings can be large; an effect the other way counts as inactive or inconclusive.

How the values were obtained:
[1] = biological target: Glucocorticoid receptor (Homo sapiens) (UniProt P04150); experiment: GR-GFP Redistribution (AID 450;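 active = compounds whose dose series gives a full or clear partial fitted curve of increased nuclear translocation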; also: potency is read from the fitted curve at half-maximal effect)
[2] = biological target: Glucocorticoid receptor (Homo sapiens) (UniProt P04150); experiment: GR-EFC Redistribution (AID 451; calls by dose curve; also: potency is read from the fitted curve at half-maximal effect); conditions: CHO-K1 GR-EFC translocation, beta-gal luminescence, 2 h
Procedure, shortened: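 CHO-K1 cells expressing nuclear EA and GR-ED fragments of b-gal; compounds titrated up to 46 uM final, 2 h at 37 C. GR nuclear translocation read as complemented b-gal luminescence after 1 h RT detection.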

[3] = biological target: 3',5'-cyclic-AMP phosphodiesterase 4B (Homo sapiens) (UniProt Q07343); experiment: qHTS Assay for Inhibitors of PDE-IV (AID 607; active = well fitted activation curve with a large enough effect in the main read-out, with a control signal flat, not every such curve was filed as active)
Procedure, shortened: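 ACTOne HEK293 cells carry a modified cAMP-gated CNG channel and express endogenous PDE4; plated 1000 cells/well, compounds up to 22.9 uM final. Membrane-potential dye fluorescence (ex 535/em 590) was read; parental cells received 10 uM forskolin + 100 uM RO 20-1724.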

[4] = biological target: Cytochrome P450 2D6 (Homo sapiens) (UniProt P10635); experiment: qHTS Assay for Inhibitors and Substrates of Cytochrome P450 2D6 (AID 891);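 also: luciferin methyl ether substrate demethylated by CYP2D6 with NADPH regeneration; nearly all actives have a fitted effect of over 60% in size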
Procedure, shortened: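 Human CYP2D6 (5 nM) with 30 uM Luciferin-ME EGE (at Km) in 100 mM KPO4, compound preincubated 10 min, then NADPH regeneration system for 60 min at room temperature. Luciferin read by luminescence; normalized to 1.43 uM quinidine.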

[5] = biological target: Cytochrome P450 2C19 (Homo sapiens) (UniProt P33261); experiment: qHTS Assay for Inhibitors and Substrates of Cytochrome P450 2C19 (AID 899); also: nearly all actives have a fitted effect of over 60% in size; also: potency is read from the fitted curve at half-maximal effect
Procedure, shortened: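 5 nM human CYP2C19 with 10uM Luciferin-H EGE (at KM) in 50mM KPO4, compound preincubated 10 min at 37C, then NADPH regeneration for 60 min at 37C. Luciferin read by luminescence after detection reagent; normalized to 57uM ketoconazole as full inhibition.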

[6] = biological target: Mitogen-activated protein kinase 10 (Mus musculus) (UniProt Q61831); experiment: JNK3 AlphaScreen Assay (AID 530; active = well fitted curve in either direction with a large enough effect, not every such curve was filed as active;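 also: kinase came from lysate of stimulated human HepG2 cells; signal reports phosphorylation of biotinylated GST-cJun 1-79 at Ser73 with 10 µM ATP; series mostly up to about 57 µM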)
Procedure, shortened: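 Pre-activated (IL-1β/TNFα) JNK3 in HepG2 lysates phosphorylates biotin-GST-cJun(1-79), 10 uM ATP; anti-phospho-cJun(Ser73) AlphaScreen read at room temperature, pH 7.6 Tris buffer. Compounds pre-incubated 15 min as titrations.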

[7] = biological target: Cytochrome P450 2C9 (Homo sapiens) (UniProt P11712); experiment: qHTS Assay for Inhibitors and Substrates of Cytochrome P450 2C9 (AID 883); also: nearly all actives have a fitted effect of over 60% in size
Procedure, shortened: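 Human CYP2C9 (10nM) with Luciferin-H at 100uM (its KM) in 25mM KPO4; compound preincubated 10 min at 37C, then NADPH regeneration for 60 min at 37C. Luciferin read by luminescence after detection reagent; normalized to 57uM sulphaphenazole as full inhibition.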

[8] = biological target: Tyrosyl-DNA phosphodiesterase 1 (Homo sapiens) (UniProt Q9NUW8); experiment: Confirmation Assay for Inhibitors of Tyrosyl-DNA Phosphodiesterase (TDP1) (AID 489007); conditions: recombinant human TDP1 enzymatic activity, dose-response; also: potency is read from the fitted curve at half-maximal effect; nearly all actives have a fitted effect of over 40% in size
Procedure, shortened: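 Tdp1 1 nM + cpd, 15 min RT; add biotin/phosphotyrosine-FITC oligo 15 nM, 5 min RT; add AS donor/acceptor beads 10 ug/ml, 10 min RT; read AlphaScreen. No-enzyme wells = max signal.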

Sequence of Cytochrome P450 2D6 (Homo sapiens) (P10635 whole entry, looked up): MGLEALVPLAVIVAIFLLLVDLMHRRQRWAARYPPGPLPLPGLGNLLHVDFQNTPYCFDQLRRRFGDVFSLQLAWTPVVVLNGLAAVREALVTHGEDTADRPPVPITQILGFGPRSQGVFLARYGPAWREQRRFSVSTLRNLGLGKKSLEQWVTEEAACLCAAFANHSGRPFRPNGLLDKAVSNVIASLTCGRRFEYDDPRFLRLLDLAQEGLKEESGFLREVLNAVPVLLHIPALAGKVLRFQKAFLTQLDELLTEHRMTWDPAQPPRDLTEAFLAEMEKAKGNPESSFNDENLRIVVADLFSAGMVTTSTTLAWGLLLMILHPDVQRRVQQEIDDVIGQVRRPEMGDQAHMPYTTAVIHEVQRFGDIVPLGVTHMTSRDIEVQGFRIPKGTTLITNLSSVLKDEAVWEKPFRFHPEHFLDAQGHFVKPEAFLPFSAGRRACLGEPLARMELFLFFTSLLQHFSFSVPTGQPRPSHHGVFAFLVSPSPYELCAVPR
Sequence of Cytochrome P450 2C9 (Homo sapiens) (P11712 whole entry, looked up): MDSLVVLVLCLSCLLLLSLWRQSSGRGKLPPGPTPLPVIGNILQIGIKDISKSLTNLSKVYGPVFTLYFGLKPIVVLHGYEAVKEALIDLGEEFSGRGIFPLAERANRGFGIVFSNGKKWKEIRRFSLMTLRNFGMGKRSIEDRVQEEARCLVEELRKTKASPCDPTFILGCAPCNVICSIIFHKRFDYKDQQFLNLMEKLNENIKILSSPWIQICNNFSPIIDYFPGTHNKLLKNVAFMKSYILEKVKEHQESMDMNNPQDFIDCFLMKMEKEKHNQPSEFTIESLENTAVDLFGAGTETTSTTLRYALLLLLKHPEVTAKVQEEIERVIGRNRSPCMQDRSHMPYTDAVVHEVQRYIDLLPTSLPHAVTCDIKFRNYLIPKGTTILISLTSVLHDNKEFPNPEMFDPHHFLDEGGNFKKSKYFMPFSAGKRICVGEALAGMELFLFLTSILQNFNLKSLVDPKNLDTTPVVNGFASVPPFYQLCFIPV
Sequence of 3',5'-cyclic-AMP phosphodiesterase 4B (Homo sapiens) (Q07343 whole entry, looked up): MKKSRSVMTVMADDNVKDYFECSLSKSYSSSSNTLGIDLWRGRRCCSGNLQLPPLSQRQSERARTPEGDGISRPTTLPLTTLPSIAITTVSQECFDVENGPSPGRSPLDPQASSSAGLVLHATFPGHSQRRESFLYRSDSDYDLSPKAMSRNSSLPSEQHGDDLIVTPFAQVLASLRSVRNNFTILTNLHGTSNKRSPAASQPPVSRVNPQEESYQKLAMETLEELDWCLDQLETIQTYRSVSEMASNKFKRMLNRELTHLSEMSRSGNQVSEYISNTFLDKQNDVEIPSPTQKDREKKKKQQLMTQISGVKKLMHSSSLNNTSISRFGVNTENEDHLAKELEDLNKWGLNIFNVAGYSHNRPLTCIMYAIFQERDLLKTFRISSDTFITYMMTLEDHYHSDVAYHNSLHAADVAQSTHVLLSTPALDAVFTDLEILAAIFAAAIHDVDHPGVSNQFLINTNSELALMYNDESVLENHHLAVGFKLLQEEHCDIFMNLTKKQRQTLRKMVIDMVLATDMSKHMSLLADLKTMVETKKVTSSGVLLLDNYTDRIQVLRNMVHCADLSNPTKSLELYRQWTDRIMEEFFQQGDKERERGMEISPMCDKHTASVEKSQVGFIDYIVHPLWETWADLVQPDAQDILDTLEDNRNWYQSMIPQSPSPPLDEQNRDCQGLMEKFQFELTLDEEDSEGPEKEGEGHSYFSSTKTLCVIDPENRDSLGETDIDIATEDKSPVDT
Sequence of Glucocorticoid receptor (Homo sapiens) (P04150 whole entry, looked up, the tested form may be a part): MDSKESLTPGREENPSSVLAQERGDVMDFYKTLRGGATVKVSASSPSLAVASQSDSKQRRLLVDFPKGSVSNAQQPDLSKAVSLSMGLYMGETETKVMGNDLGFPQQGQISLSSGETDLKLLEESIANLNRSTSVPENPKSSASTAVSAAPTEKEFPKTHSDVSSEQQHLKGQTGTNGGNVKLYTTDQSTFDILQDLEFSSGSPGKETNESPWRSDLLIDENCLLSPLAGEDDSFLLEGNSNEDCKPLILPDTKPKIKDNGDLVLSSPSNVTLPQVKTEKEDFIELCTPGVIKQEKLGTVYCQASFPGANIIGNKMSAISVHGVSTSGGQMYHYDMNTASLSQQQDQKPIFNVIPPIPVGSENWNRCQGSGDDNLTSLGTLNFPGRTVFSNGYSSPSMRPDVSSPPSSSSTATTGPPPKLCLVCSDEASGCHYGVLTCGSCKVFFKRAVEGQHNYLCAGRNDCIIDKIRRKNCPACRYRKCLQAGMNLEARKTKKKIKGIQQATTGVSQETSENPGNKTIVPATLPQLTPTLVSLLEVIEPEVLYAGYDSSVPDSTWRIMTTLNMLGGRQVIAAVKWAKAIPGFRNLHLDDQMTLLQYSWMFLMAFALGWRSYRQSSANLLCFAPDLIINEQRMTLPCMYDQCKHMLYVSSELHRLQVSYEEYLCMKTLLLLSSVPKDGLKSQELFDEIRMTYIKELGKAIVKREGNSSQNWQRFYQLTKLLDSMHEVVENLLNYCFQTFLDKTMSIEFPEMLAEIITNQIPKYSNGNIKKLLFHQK
Sequence of Cytochrome P450 2C19 (Homo sapiens) (P33261 whole entry, looked up): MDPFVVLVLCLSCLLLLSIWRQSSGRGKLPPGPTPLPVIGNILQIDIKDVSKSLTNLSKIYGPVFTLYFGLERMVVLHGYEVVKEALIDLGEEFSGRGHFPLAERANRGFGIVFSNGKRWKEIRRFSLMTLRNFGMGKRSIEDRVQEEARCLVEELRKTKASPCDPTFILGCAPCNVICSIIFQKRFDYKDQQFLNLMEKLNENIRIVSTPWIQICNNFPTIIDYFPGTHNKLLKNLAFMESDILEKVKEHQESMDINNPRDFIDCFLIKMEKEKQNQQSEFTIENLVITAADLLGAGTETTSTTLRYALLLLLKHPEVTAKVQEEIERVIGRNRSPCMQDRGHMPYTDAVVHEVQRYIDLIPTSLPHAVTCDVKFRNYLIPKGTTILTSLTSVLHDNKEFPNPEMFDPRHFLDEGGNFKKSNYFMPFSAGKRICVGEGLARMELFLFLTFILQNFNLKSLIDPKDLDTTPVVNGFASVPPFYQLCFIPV
Sequence of Tyrosyl-DNA phosphodiesterase 1 (Homo sapiens) (Q9NUW8 whole entry, looked up): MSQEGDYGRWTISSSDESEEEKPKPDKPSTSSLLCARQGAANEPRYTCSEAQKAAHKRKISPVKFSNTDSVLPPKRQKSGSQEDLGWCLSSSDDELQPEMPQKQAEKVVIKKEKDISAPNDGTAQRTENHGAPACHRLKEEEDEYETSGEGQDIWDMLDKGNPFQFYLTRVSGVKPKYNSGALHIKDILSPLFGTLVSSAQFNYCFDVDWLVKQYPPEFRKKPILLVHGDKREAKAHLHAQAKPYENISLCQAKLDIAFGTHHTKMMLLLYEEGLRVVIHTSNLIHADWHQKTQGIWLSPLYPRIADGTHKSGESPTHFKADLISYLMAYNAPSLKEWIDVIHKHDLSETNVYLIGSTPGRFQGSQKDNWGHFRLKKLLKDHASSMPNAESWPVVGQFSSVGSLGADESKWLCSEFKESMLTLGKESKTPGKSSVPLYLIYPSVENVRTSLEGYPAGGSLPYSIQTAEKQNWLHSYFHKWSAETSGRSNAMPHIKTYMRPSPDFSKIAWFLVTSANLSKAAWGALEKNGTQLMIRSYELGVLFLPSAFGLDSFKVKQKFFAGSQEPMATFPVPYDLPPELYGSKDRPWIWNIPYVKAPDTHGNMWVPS

CN1CCc2c(sc3ncn4nc(-c5ccccc5O)nc4c23)C1
Potency [1]: > 20.6 µM

COc1ccc(C(=O)c2sc(NC(C)C)nc2N)cc1OC
Potency [1]: > 20.6 µM

NCCC[C@@H](CC(=O)N[C@@H]1CCCC[C@H]1C(=O)N[C@H](CC(=O)N[C@@H](CCC(=O)O)CC(=O)O)Cc1ccccc1)NC(=O)C[C@H](Cc1c[nH]c2ccccc12)NC(=O)[C@@H]1CCCC[C@H]1N
Potency [2]: > 46 µM
Potency [3]: inactive
Potency [4]: inactive
Potency [5]: inactive

CC(C)C[C@@H](CC(=O)N[C@@H](CCC(=O)O)CC(=O)O)NC(=O)[C@@H]1CCCC[C@H]1NC(=O)C[C@@H](NC(=O)C[C@H](Cc1ccccc1)NC(=O)[C@@H]1CNCC[C@H]1N)C(C)C
Potency [2]: > 46 µM
Potency [6]: inactive
Potency [3]: inactive
Potency [7]: inactive
Potency [4]: inactive
Potency [5]: inactive

NCCC[C@@H](CC(=O)N[C@@H]1CCCC[C@H]1C(=O)N[C@H](CC(=O)N[C@@H](CCC(=O)O)CC(=O)O)Cc1c[nH]c2ccccc12)NC(=O)C[C@H](Cc1ccccc1)NC(=O)[C@@H]1CCCC[C@H]1N
Potency [2]: > 46 µM
Potency [6]: inactive
Potency [3]: inactive
Potency [4]: inactive

CC(=O)OC[C@@H]1O[C@@H](Oc2cc(OC(C)=O)c3c(=O)cc(-c4ccc(OC(C)=O)c(OC(C)=O)c4)oc3c2)[C@H](OC(C)=O)[C@H](OC(C)=O)[C@@H]1OC(C)=O
Potency [1]: > 46 µM
Potency [2]: > 46 µM
Potency [7]: inactive
Potency [4]: inactive
Potency [5]: inactive

CC(C)[C@@H](CC(=O)N[C@@H]1CCCC[C@H]1C(=O)N[C@H](CC(=O)N[C@@H](CCC(=O)O)CC(=O)O)Cc1ccccc1)NC(=O)C[C@H](Cc1c[nH]c2ccccc12)NC(=O)[C@@H]1CNCC[C@H]1N
Potency [2]: > 46 µM
Potency [3]: inactive
Potency [7]: inactive
Potency [4]: inactive
Potency [5]: inactive

NCCC[C@@H](CC(=O)N[C@@H]1CCNC[C@H]1C(=O)N[C@H](CC(=O)N[C@@H](CCC(=O)O)CC(=O)O)Cc1ccccc1)NC(=O)C[C@H](CO)NC(=O)[C@@H]1CNCC[C@H]1N
Potency [2]: > 46 µM
Potency [3]: inactive
Potency [4]: inactive

CC(C)C[C@@H](CC(=O)N[C@H](CC(=O)N[C@@H]1CCCC[C@H]1C(=O)N[C@H](CC(=O)N[C@@H](CCC(=O)O)CC(=O)O)Cc1ccccc1)C(C)C)NC(=O)[C@@H]1CCCC[C@H]1N
Potency [2]: > 46 µM
Potency [6]: inactive
Potency [3]: inactive
Potency [4]: inactive
Potency [5]: inactive

CC(C)[C@@H](CC(=O)N[C@@H]1CCCC[C@H]1C(=O)N[C@H](CC(=O)N[C@@H](CCC(=O)O)CC(=O)O)Cc1ccccc1)NC(=O)C[C@H](Cc1ccccc1)NC(=O)[C@@H]1CCCC[C@H]1N
Potency [2]: > 46 µM
Potency [3]: inactive
Potency [7]: inactive
Potency [4]: inactive
Potency [5]: inactive

CC(C)C[C@@H](CC(=O)N[C@H](CC(=O)N[C@@H]1CCNC[C@H]1C(=O)N[C@H](CC(=O)N[C@@H](CCC(=O)O)CC(=O)O)Cc1c[nH]c2ccccc12)C(C)C)NC(=O)[C@@H]1CCCC[C@H]1N
Potency [2]: > 46 µM
Potency [3]: inactive
Potency [4]: inactive
Potency [5]: inactive

CC(C)C[C@@H](CC(=O)N[C@@H](CCCN)CC(=O)N[C@@H]1CCNC[C@H]1C(=O)N[C@H](CC(=O)N[C@@H](CCC(=O)O)CC(=O)O)CC(C)C)NC(=O)[C@@H]1CCCC[C@H]1N
Potency [2]: > 46 µM
Potency [6]: inactive
Potency [4]: inactive
Potency [5]: 15.8 µM (active)

NCCC[C@@H](CC(=O)N[C@@H]1CCNC[C@H]1C(=O)N[C@H](CC(=O)N[C@@H](CCC(=O)O)CC(=O)O)Cc1ccccc1)NC(=O)C[C@H](Cc1c[nH]c2ccccc12)NC(=O)[C@@H]1CNCC[C@H]1N
Potency [2]: > 46 µM
Potency [6]: inactive
Potency [3]: inactive
Potency [4]: inactive
Potency [5]: inactive

CCC(=O)c1ccc(CCCCCC(=O)O)s1
Potency [8]: 31.6 µM (active)

CC(C)C[C@@H](CC(=O)N[C@@H](CCCN)CC(=O)N[C@@H]1CCNC[C@H]1C(=O)N[C@H](CC(=O)N[C@@H](CCC(=O)O)CC(=O)O)CC(C)C)NC(=O)[C@@H]1CNCC[C@H]1N
Potency [2]: > 46 µM
Potency [6]: inactive
Potency [3]: inactive
Potency [4]: inactive
Potency [5]: inactive
